# Most compounds without a hit are left out; they make up all but 2.9% or so of the library.
# DRD3 agonist – agonists of human D3 dopamine receptor; P35462; D3R DiscoveRx beta-arrestin cells, luminescence, 90 min; AID 652048; 410,000 tested, 0.58% active; max activation, %; in the data active = max activation above about 30%; note: 0% is about no effect
# Target sequence (P35462 whole entry, looked up): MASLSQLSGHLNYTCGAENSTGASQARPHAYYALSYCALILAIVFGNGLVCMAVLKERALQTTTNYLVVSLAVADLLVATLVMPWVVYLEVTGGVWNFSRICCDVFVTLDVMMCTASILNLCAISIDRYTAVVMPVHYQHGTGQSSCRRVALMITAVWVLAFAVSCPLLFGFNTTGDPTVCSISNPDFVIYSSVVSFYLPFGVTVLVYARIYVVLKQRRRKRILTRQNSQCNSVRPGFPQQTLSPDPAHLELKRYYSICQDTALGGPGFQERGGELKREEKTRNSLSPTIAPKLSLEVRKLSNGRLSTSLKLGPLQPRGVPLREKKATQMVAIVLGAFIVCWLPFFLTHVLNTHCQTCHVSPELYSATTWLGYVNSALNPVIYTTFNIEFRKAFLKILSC
#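 Cells at 1500/well, incubated overnight, then treated with pinned compounds (dopamine as control) for 90 min at 37 degrees C. DiscoveRx reagent added for 30 - 60 minutes at room temperature; luminescence read.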
# Rango dissoc inh – inhibitors of RanGTP-induced Rango-importin beta complex dissociation | Biochemical FRET Rango-importin beta, RanGTP-induced dissociation | Potency, µM (highest dose often 46.1 µM), for the others: top-dose activity change, negative = inhibition | 340,000 tested, 0.071% active | AID 540253; note: potency is the fitted concentration of half-maximal effect; % of control where 0% means no effect; nearly all actives have a fitted effect of over 45% in size
#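 Rango/importin beta premix (0.1/0.25 uM final), PBS + 1 mM DTT + 0.02% Tween-20 + 0.1% BSA; cpd 5 min RT; FRET pre-read; + RanGTP-RCC1 (0.6 uM Ran, 2 mM GTP, 0.2 uM RCC1); 45 min RT; FRET post-read, ex 430, em 486/530 nm.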
# PTAP TSG101 blk – blocks PTAP/TSG101 interaction to inhibit HIV-1 budding | Fluorescence polarization, FITC-PTAP peptide / Tsg101 binding | 340,000 tested, under 10 active | Q99816 | AID 493005 | Potency, µM (titrated, usually from 115 µM), for inactives: at the highest dose activity change, negative = inhibition, usual class: inhibitors; active = well fitted inhibition curve with a large enough effect in the main read-out, with a control signal flat, not every such curve was filed as active; inconclusive = small, poorly fitted or top-dose-only effect, or effect the other way, or a change in a side signal; inactive = no such curve, though single readings can be large or run the other way; note: potency is the fitted concentration of half-maximal effect; % of control where 0% means no effect
#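 Fluorescence anisotropy tracks displacement of a FITC-tagged PTAP peptide (50 nM) from the Tsg101 binding domain (10 uM), following a 20 min room-temperature incubation at pH 7.5.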
# MmCpn inh – blocks the Methanococcus maripaludis chaperonin Mm-Cpn; AID 504842; Potency, µM (titrated, usually from 76.9 µM), for the others: at the highest dose activity, negative = inhibition, most hits filed as inhibitors; 330,000 tested, 0.031% active; purified Mm-Cpn ATPase, ADP Transcreener TR-FRET; active = well fitted inhibition curve with a large enough effect; inconclusive = small, poorly fitted or top-dose-only effect; note: potency is the fitted concentration of half-maximal effect; % is set by controls: 0 for no effect and ±100 for the full control effect; nearly all actives have a fitted effect of over 80% in size
#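 ATPase turnover read by TR-FRET ADP competition (Eu cryptate antibody/ADP-d2, 665/590 nm): 10uM ATP final, 25nM Mm-CPN final, 30 min 37degC after 10-min compound preincubation, pH 7.4 Tris/KCl/MgCl2/DTT buffer.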
# D3 antag – antagonists of human D3 dopamine receptor; 360,000 tested, 2.5% active; AID 652054; P35462; D3R cells, DiscoveRx beta-arrestin luminescence, antagonist mode; stronger effect = lower value; max response, negative = inhibition, %; in the data active = max response below about -50%; inconclusive = no clear call, values can overlap the other calls; note: % is set by controls: 0 for no effect and ±100 for the full control effect
#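 Cells plated overnight at 1500 cells/well, then exposed to library compounds with dopamine controls for 90 minutes at 37 degrees C. DiscoveRx reagent added for 30–60 minutes at room temperature; luminescence read, quantitative HTS format.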
# Rango-impB inh – Rango-importin beta binding inhibition. Q14974. Rango CFP/YFP FRET sensor + importin beta, 45 min. Potency, µM (highest dose often 92.2 µM), for inactives: at the highest dose inhibition of complex formation. 340,000 tested, 0.031% active. AID 540263;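 note: potency is the fitted concentration of half-maximal effect; 0% = DMSO wells and 100% = buffer wells lacking importin beta; nearly all actives have a fitted effect of over 15% in size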
#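 FRET biosensor (snurportin 1 IBB flanked by EYFP and cerulean), 50 nM, with compound 5 min, then 0.125 microM importin beta in PBS, 1 mM DTT, 0.02% Tween-20, 0.1% BSA. CFP/YFP ratio read after 45 min at room temperature; pre-read flags interference.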
# * marks the source's active call; other numbers are inactive results; ? = inconclusive; / = not tested or not shown. Unless noted, calls come from the whole dose curve.
SMILES,DRD3 agonist,Rango dissoc inh,PTAP TSG101 blk,MmCpn inh,D3 antag,Rango-impB inh
COc1ccc(OCC(=O)NCCNC(=O)c2ccccn2)cc1,5,-3%,-2%,2%,11,-1%
CCOC(=O)c1c(-c2ccc(C)o2)csc1NC(=O)CN1CCN(CC)CC1,2,-3%,-4%,-1%,-106*,-1%
S=c1[nH]nc(-c2ccc(Br)cc2)n1-c1ccc(Br)cc1,5,2%,-17%,-1%,-5,6%
Cc1cccc(NC(=S)NC2CC3CCC(C2)N3Cc2ccco2)c1 (stereo unspecified),-29,-1%,-1%,1%,?,3%
CC(=O)Nc1ccc(NC(=O)c2csc([C@@H]3O[C@H](CO)[C@H](O)[C@H](O)[C@H]3O)n2)cc1,5,/,/,/,11,/
Cc1cc(N2CCOCC2)nc2cc(O)ccc12,6,16µM*,-3%,-5%,-11,?
O=C(Cc1cccc(NC(=O)C2CCCN(C(=O)CCc3ccccc3)C2)c1)Nc1ccc(C(=O)N2CCCCC2)cc1 (stereo unspecified),-34,-11%,8%,/,-52*,-1%
C=CCc1cc(Cl)ccc1OCCOCCN(C)C,-20,12%,-2%,3%,-25,5%
COC(=O)c1ccc(/C=C(\C#N)C(=O)NC(C)c2ccccc2)cc1 (stereo unspecified),1,-5%,-9%,-1%,-56*,2%
CC(NC(=O)OC(C)(C)C)C(=O)Oc1ccc2ccc(=O)oc2c1 (stereo unspecified),4,?,-1%,-9%,2,?
O=C(O)C1CCCN1C(=O)c1cccs1 (stereo unspecified),2,8%,0%,0%,7,6%
CCc1ccc(NC(=S)NC2CC3CCCC(C2)N3Cc2ccccc2)cc1 (stereo unspecified),-11,-18%,-2%,3%,-109*,1%
COc1cc(N)c(Cl)cc1C(=O)NC1CCN(Cc2ccccc2)CC1,-96,13%,0%,/,-108*,0%
CCC1CCCCN1C/C=C/c1ccccc1[N+](=O)[O-] (stereo unspecified),-27,28%,-4%,1%,-55*,0%
Cc1noc(C)c1S(=O)(=O)N1CCCC(C(=O)NCCc2ccc(Cl)cc2)C1 (stereo unspecified),1,1%,0%,1%,-72*,0%
Cc1cccc(NC(=O)c2ccc(N3CCCCC3)c([N+](=O)[O-])c2)n1,7,7%,-3%,2%,26,0%
CCOC(=O)c1ccc(NC(=O)Nc2c[nH]c(=O)[nH]c2=O)cc1,4,/,/,/,/,/
Cc1ccnc(NC(c2ccccc2)c2ccc3cccnc3c2O)c1 (stereo unspecified),13,-2%,1%,/,-12,-1%
O=C(/C=C/c1ccccc1)Nc1nc2n(n1)C(c1ccc(F)cc1)C=C(c1ccccc1)N2 (stereo unspecified),-4,/,/,/,/,/
O=[N+]([O-])c1ccc(Sc2cccc[n+]2[O-])c2nonc12,-60,2%,?,-26%,-116*,8%
CCOc1ccc(NC(=O)C2CCCN(c3nc(C)cc(C)n3)C2)cc1 (stereo unspecified),0,-9%,-1%,-6%,2,-3%
CC1=C(C#N)C(c2ccccc2O)C(C#N)=C(C)N1,-2,-4%,-13%,?,3,5%
O=C(C1CCN(S(=O)(=O)c2cccc3cccnc23)CC1)N1CCCC1,-13,-2%,-3%,2%,-79*,-4%
Cc1nn(-c2nc(-c3ccc(F)cc3)cc(C(F)(F)F)n2)c(C)c1Br,4,/,/,/,/,/
O=C(Cn1cc(C(=O)c2ccncc2)c(=O)c2cc(F)ccc21)Nc1ccc(Cl)cc1,-12,/,/,/,/,/
Cc1cccc(N2C(=O)CSC23C(=O)N(CC(=O)Nc2cccc(Cl)c2)c2ccccc23)c1 (stereo unspecified),32*,/,/,/,/,/
COc1cc(/C=C2\NC(=S)N(C)C2=O)ccc1O,4,?,6%,-7%,0,?

# Source: PubChem BioAssay
